This is an account of results in ChEMBL document CHEMBL4296182, “CO-ADD screening of NIH NCI Diversity Set V”.

The term Inhibition denotes the relative decrease from the control value, in per cent.

One experiment concerns Acinetobacter baumannii. Briefly: Antibacterial activity against Acinetobacter baumannii ATCC 19606 (CO-ADD:GN_034); MIC in CAMBH media using NBS plates, by Resazurin F(560/590). As to conditions: Concentration 20 uM, ASSAY_TEST Inhibition of Bacterial Growth, detection method Resazurin, Fluorescence (ex560/em590), MEDIA CAMHB, plate type 384well, CORNING #3640, time 18 hr. In kind it is functional. On the technique in general: Resazurin is reduced to fluorescent resorufin, in cell work by metabolically active cells.
As to `CNC1(C(N)=O)CCNCC1`, the Inhibition is on record as -11.41%. Turning to `O=c1[nH]nc(-c2cc(-c3ccccc3)nc3ccccc23)o1`, the Inhibition was -11.03%. Same read-out and setting: the result for `CC(C)(C)c1ccc(OC(=O)c2ccccc2)cc1` reads 6.71%. On to `NC(=O)c1cc(Br)cc(C2CCCCC2)c1O`, for which the Inhibition was -1.26%. On to `CC(=O)NS(=O)(=O)c1ccc2sc(C)nc2c1`, for which the Inhibition is reported as -11.67%. Still for that read-out and setting: to `CCNc1ccccc1C(=O)O` belongs -10.34%; to `CN(C)c1ccc(/C=C2/C=C(c3ccc4c(c3)CCCC4)OC2=O)cc1`, -7.24%; to `CSc1cccc(NC(=O)Nc2ccccc2C(N)=O)c1`, 10.06%. The same measure, in the same setting: to `CCn1c2ccccc2nc2cc3c(cc21)c(Cl)c(=O)c1ccccc13` belongs 12.51%; to `Cc1ccc(NC(=S)NC(=O)c2ccccc2)cc1NC(=S)NC(=O)c1ccccc1`, -11.72%. `CN1N=C/C(=C/NC(N)=O)C1=O`: the Inhibition is recorded as -2.43%. Same read-out and setting: to `O=C(Nc1ccc(Cl)c(Cl)c1)Nc1ccccc1O` belongs 0.1%; to `CC(=O)OCC1OC(COC(C)=O)(c2ccc(C)cc2)C(OC(C)=O)C1OC(C)=O` (configuration not stated), -11.43%. The same measure, in the same setting: the result for `Cc1ccc(NC(=O)N2CCCCC2)cc1NC(=O)N1CCCCC1` reads 7.43%; that for `Nc1nc(N)nc(-c2ccccc2-c2nc(N)nc(N)n2)n1`, 8.5%; that for `O=C(O)CCC(=O)OCCN(Cc1ccc(Oc2ccc([N+](=O)[O-])cc2)cc1)C(=O)C(Cl)Cl`, 0.5%. Consider `COC1OC(CO)C(N=C(C)C)C1O` (configuration not stated), for which the Inhibition is reported as -14%.

As to `COc1cccc(/C=C2\CCc3ccccc3C2=O)c1`, the Inhibition is -13.61%. As for `O/N=C(/c1ccccc1)c1ccc2c3c(cccc13)CC2`, the Inhibition is on record as -12.52%.

Take `Cc1nc(C(N)=O)nc2ccccc12`: the Inhibition is listed as -10.29%.

For the next experiment, the system named is Escherichia coli. In words: Antibacterial activity against Escherichia coli ATCC 25922 (CO-ADD:GN_001); MIC in CAMBH media using NBS plates, by Resazurin F(560/590). As to conditions: Concentration 20 uM, ASSAY_TEST Inhibition of Bacterial Growth, detection method Resazurin, Fluorescence (ex560/em590), MEDIA CAMHB, plate type 384well, CORNING #3640, time 18 hr. It counts as functional.
For `CCOC(=O)N1C/C(=C\c2ccccc2)C(=O)/C(=C/c2ccccc2)C1`, the Inhibition is given as 0.16%.

Regarding `O=C(Nc1ccc(Br)cc1)Nc1ccccc1Cl`, the Inhibition turned out to be 10.13%. Consider `N#C/C(=C\c1ccc(C#N)cc1)C(=O)c1ccccc1`, for which the Inhibition worked out at 6.05%. As for `Nc1ccc(-c2nc3nc(N)nc(N)c3nc2-c2ccc(N)cc2)cc1`, the Inhibition is -0.05%. Same read-out and setting: to `Cc1cc(=O)oc2cc(OS(C)(=O)=O)ccc12` belongs 13.01%; to `Nc1ccc(OC(=O)Nc2ccc(O)cc2)cc1`, -11.72%.

With `CCOC(=O)/C(C#N)=C/c1cccc(C)c1`, the Inhibition was 20.45%. In the case of `Cc1nc(S)nc(O)c1CCC1OCCO1`, the Inhibition was 10.14%. On to `N#CC1C(=O)NC(=O)C(C#N)C12CCCC(C(F)(F)F)C2` (configuration not stated), for which the Inhibition is -6.62%. The same measure, in the same setting: the result for `O=C1c2cc([N+](=O)[O-])ccc2-c2cc(Br)c(NC(=NO)C(F)(F)F)cc21` reads 18.87%; that for `O=C(Nc1ccc(F)cc1)OCCOc1ccc(Br)cc1`, -0.96%.

Take `O=C(O)CCC1(c2ccccc2)NC(=O)NC1=O` (configuration not stated): the Inhibition was determined as 7.41%.

As for `CCOC(=O)c1c(C)nc(C)c(C(=O)OCC)c1-c1ccc(OC)cc1`, the Inhibition is reported as -21.92%. As for `O=C(Nc1ccc2ccccc2c1)c1cccc(F)c1`, the Inhibition is recorded as 8.09%. As to `CCOC(=O)c1c(N)ssc1=S`, the Inhibition is recorded as -3.33%.

Turning to `O=C(Nc1ccc(C2=NCCCN2)cc1)Nc1ccc(C2=NCCCN2)cc1`, the Inhibition is recorded as -5.49%. Consider `CCOC(=O)/C=C/c1ccc(C(=O)OCC)[nH]1`, for which the Inhibition stood at 20.38%. For `CCOC(=O)c1nc(SC)n(C)c1C(=O)OCC`, the Inhibition amounted to 18.32%. On to `c1ccc(CSc2nc3c[nH]cnc-3n2)cc1`, for which the Inhibition was 6.08%. `CNC1(C(N)=O)CCNCC1`: the Inhibition was determined as 16.83%.

With `O=c1[nH]nc(-c2cc(-c3ccccc3)nc3ccccc23)o1`, the Inhibition amounted to 4.61%. On the same count and under the same terms, to `CC(C)(C)c1ccc(OC(=O)c2ccccc2)cc1` belongs 7.42%. For `NC(=O)c1cc(Br)cc(C2CCCCC2)c1O`, the Inhibition was found to be 2.39%. In the case of `CC(=O)NS(=O)(=O)c1ccc2sc(C)nc2c1`, the Inhibition is recorded as 8.35%.

In the case of `CCNc1ccccc1C(=O)O`, the Inhibition came to 13.74%. For the compound `CN(C)c1ccc(/C=C2/C=C(c3ccc4c(c3)CCCC4)OC2=O)cc1`, the Inhibition stood at 16.55%. On the same count and under the same terms, the result for `CSc1cccc(NC(=O)Nc2ccccc2C(N)=O)c1` reads 13.89%; that for `CCn1c2ccccc2nc2cc3c(cc21)c(Cl)c(=O)c1ccccc13`, 3.84%. Regarding `Cc1ccc(NC(=S)NC(=O)c2ccccc2)cc1NC(=S)NC(=O)c1ccccc1`, the Inhibition is 7.94%. With `CN1N=C/C(=C/NC(N)=O)C1=O`, the Inhibition is 9.08%. Take `O=C(Nc1ccc(Cl)c(Cl)c1)Nc1ccccc1O`: the Inhibition is reported as -13.39%.

As to `CC(=O)OCC1OC(COC(C)=O)(c2ccc(C)cc2)C(OC(C)=O)C1OC(C)=O` (configuration not stated), the Inhibition is reported as 15.38%.
